Measured values from PubChem BioAssay.
Where “and” joins values, the source holds several entries; their conditions need not be identical. Identical values can stand only once. Results filed as inconclusive are left out. For some of these results: Measured potencies and affinities stand elsewhere. Calls of active or inactive are those of the source. Unless noted, how the calls were made is not given here.

What was measured:
[1] = target: ATP-dependent translocase ABCB1 (Homo sapiens) (UniProt P08183); assay: MDR1 (ABCB1) efflux transporter inhibition, cell-based (AID 377; in the data active means fluorescence slope change above about 50%); conditions: MDR1-expressing cells, fluorescent substrate accumulation slope; stronger effect = higher value; concentration not given here
ATP-dependent translocase ABCB1 (Homo sapiens), sequence (P08183 whole entry, looked up): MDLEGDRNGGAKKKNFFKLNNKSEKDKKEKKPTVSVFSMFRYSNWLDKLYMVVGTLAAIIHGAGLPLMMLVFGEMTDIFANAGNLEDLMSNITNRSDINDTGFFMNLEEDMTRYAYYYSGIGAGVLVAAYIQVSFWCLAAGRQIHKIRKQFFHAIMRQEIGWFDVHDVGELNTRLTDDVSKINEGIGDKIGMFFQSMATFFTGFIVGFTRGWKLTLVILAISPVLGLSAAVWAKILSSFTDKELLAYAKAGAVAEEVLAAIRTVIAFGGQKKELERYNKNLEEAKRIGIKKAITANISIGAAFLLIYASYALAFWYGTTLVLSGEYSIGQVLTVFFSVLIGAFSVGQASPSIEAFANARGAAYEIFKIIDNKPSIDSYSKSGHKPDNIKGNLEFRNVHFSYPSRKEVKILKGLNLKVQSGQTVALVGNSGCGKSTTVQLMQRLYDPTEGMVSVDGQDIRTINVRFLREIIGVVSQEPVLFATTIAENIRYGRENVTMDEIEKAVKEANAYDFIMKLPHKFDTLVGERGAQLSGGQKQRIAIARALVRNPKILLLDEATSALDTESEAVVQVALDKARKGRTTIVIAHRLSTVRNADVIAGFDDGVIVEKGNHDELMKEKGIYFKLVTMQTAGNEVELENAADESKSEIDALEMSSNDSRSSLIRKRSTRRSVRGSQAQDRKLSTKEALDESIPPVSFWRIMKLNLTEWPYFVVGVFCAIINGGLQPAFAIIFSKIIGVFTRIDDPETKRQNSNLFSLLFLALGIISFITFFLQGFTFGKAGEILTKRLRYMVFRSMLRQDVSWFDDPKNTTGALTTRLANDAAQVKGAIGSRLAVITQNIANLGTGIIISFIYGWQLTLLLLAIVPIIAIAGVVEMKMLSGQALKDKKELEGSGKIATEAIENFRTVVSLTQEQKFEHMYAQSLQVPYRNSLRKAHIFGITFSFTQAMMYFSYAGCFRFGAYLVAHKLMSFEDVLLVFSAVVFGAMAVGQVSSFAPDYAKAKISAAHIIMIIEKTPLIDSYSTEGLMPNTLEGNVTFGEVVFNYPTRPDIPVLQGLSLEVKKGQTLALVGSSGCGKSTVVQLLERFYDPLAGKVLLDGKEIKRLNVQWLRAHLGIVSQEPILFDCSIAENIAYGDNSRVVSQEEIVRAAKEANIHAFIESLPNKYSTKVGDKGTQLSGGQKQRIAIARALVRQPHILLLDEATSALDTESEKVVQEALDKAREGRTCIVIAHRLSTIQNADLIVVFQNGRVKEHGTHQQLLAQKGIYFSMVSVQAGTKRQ

[2] = hESC survival regulators, cell-based (AID 493140); conditions: human embryonic stem cell survival screen; stronger effect = higher value;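 further: cells exposed to compounds for four days before counting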
[3] = liver-stage malaria parasite growth inhibition, primary screen, cell-based, HepG2, luciferase luminescence, HepG2 viability (AID 624349; in the data active means parasite load remaining mostly below about 12%, no sharp cut-off; inactive means mostly above about 10%;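 further: 100% = mean of DMSO negative control wells on the same plate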); conditions: P. berghei liver stage in HepG2, luciferase luminescence, concentration not given here; parasite load remaining: stronger effect = lower value; viability: measured here: HepG2 viability without parasites
[4] = Cy5 fluorescence interference with SSB-bound oligo, artefact control for HCV NS3 helicase inhibitor project, biochemical, NIH Clinical Collection, E. coli SSB (AID 743268)
[5] = test system: Hepatitis C virus NS3 helicase; assay: HCV NS3 helicase inhibitors, primary screen, biochemical, fluorescence polarization, NIH Clinical Collection (AID 743270); conditions: NS3 helicase binding to Cy5-dT15 DNA, stronger effect = higher value, concentration not given here
[6] = target: Single-stranded DNA-binding protein (Escherichia coli (strain K12)) (UniProt P0AGE0); assay: E. coli SSB displacement from DNA, counter-screen for HCV NS3 helicase inhibitor project, biochemical, fluorescence polarization, NIH Clinical Collection (AID 743271; in the data active means inhibition above about 28%); conditions: stronger effect = higher value, concentration not given here
[7] = fluorescence interference in NS3h assay format, artefact control for HCV NS3 helicase inhibitor project, biochemical, NIH Clinical Collection (AID 743272); conditions: fluorescence interference counterscreen, stronger effect = lower value;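 further: HCV NS3 helicase with a Cy5 labelled single stranded DNA probe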
[8] = stimulators of nuclear beta-catenin in C2C12, primary screen, imaging, WNT3A-conditioned medium, mouse C2C12, NPC library (AID 1117326; in the data active means nuclear beta-catenin stimulation mostly above about 4.2%, no sharp cut-off; inactive means mostly below about 10%); conditions: stronger effect = higher value
[9] = stimulators of insulin release from INS-1E, primary screen, cell-based, 5 mM glucose, NPC library (AID 1117329;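 active means compound raises insulin release from rat beta cells at 5 mM glucose, no numeric limit stated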); conditions: rat INS-1E insulin secretion, at 10 µM, stronger effect = higher value
[10] = growth inhibition of GSK3B-pretreated HCT116 cells – cell-based, CellTiter-Glo, 0.2 to 20 µM (AID 1117336;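 active means compounds lowering colon cancer cell viability after pretreatment blocking the GSK3B kinase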); conditions: HCT116 viability after GSK3B inhibitor, at 20 µM, stronger effect = higher value
[11] = inhibition of endothelial tube formation, primary screen, imaging, VEGF stimulated, CD31 staining, tube area, NPC library (AID 1117340;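 active means compound that reduces growth-factor-driven endothelial tube area in a mixed cell culture, no cutoff stated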); conditions: VEGF-stimulated ADSC/ECFC co-culture, at 10 µM, stronger effect = higher value
[12] = glucagon-like peptide 1 release enhancers, primary assay, NCI-H716 cell line, NPC library (AID 1117341;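 active means compound raises GLP1 secretion from the human gut endocrine cells, with no numeric limit stated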); conditions: NCI-H716 cells, at 10 µM, stronger effect = higher value
[13] = HCT116 colon cancer cell growth inhibition, primary screen, CellTiter-Glo luminescence, NPC library (AID 1117342;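 active means compounds that lower survival of HCT116 colon cancer cells in the luminescence readout, no numeric limit stated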); conditions: at 20 µM (top of the series)
[14] = CellTiter-Glo luminescent readout of SW480 viability loss, NPC library primary (AID 1117343;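 active means compounds that lower viability of the colon cancer cells in the luminescence readout, with no numeric limit stated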); conditions: CellTiter-Glo luminescence; at 20 µM (top of the series)
[15] = decreased DLD-1 cellular survival, CellTiter-Glo luminescent readout, NPC compound collection, primary HTS (AID 1117346;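 active means compounds that lower survival of DLD-1 colon cancer cells in the luminescence readout, no cutoff given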); conditions: DLD-1 viability, CellTiter-Glo luminescence; at 20 µM (top of the series)
[16] = target: 6-phosphogluconate dehydrogenase, decarboxylating (Homo sapiens) (UniProt P52209); assay: 6PGD enzyme inhibitors, primary screen, biochemical, human, recombinant enzyme, NADPH absorbance (AID 1159550;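 active means at least 20% inhibition of 6-phosphogluconate dehydrogenase activity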); conditions: recombinant 6PGD, NADPH absorbance 341 nm; at 10 µM; stronger effect = higher value
6-phosphogluconate dehydrogenase, decarboxylating (Homo sapiens), sequence (P52209 whole entry, looked up): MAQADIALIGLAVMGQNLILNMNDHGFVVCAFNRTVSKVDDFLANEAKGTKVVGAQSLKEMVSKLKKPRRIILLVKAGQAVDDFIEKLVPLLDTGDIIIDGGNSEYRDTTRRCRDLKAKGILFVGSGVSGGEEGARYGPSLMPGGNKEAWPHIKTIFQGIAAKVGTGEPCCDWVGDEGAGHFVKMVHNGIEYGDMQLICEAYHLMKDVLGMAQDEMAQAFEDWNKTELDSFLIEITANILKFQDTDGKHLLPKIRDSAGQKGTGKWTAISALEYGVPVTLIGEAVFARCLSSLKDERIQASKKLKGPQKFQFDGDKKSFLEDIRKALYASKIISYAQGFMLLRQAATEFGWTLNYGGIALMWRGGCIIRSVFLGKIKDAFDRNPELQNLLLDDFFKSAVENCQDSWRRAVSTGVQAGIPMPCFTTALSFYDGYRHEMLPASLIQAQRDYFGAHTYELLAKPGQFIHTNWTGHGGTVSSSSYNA

[17] = growth inhibition of DIPG glioma cells, dose response, cell-based, SU-DIPG-XVII, MIPE5.0, CellTiter-Glo, qHTS (AID 1347060; cut-off not given, nearly all actives have AC50 up to about 26 µM); conditions: SU-DIPG-XVII viability, CellTiter-Glo ATP luminescence
[18] = growth inhibition of DIPG glioma cells, dose response, cell-based, SU-DIPG-XIII, MIPE4.0, CellTiter-Glo, qHTS (AID 1347061; cut-off not given, nearly all actives have AC50 up to about 37 µM;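 further: cells exposed to compound for 48 hours before readout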); conditions: SU-DIPG-XIII viability, CellTiter-Glo ATP luminescence
[19] = growth inhibition of DIPG glioma cells, dose response, cell-based, JHH-DIPG-1, MIPE4.0, CellTiter-Glo, qHTS (AID 1347062; cut-off not given, nearly all actives have AC50 up to about 27 µM); conditions: JHH-DIPG-1 viability, CellTiter-Glo ATP luminescence
[20] = growth inhibition of DIPG glioma cells, dose response, cell-based, SU-DIPG-IV, MIPE4.0, CellTiter-Glo, qHTS (AID 1347063; cut-off not given, nearly all actives have AC50 up to about 30 µM;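 further: compound exposure lasted 48 hours before the viability readout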); conditions: SU-DIPG-IV viability, CellTiter-Glo ATP luminescence
[21] = SU-DIPG-VI glioma cell viability, MIPE4.0 library, CellTiter-Glo luminescence, qHTS (AID 1347066; cut-off not given, nearly all actives have AC50 up to about 30 µM;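 further: cells exposed to compound for 48 hours before readout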); conditions: CellTiter-Glo ATP luminescence
[22] = JHH-DIPG-1 glioma cell viability, MIPE5.0 library, CellTiter-Glo luminescence, qHTS (AID 1347067; cut-off not given, nearly all actives have AC50 up to about 26 µM;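 further: cells exposed to compound for 48 hours before readout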); conditions: JHH-DIPG-1 glioma viability, CellTiter-Glo ATP luminescence
[23] = SU-DIPG-XXV glioma cell viability, MIPE5.0 library, qHTS (AID 1347068; cut-off not given, nearly all actives have IC50 up to about 30 µM)
[24] = sensitizers of A549 cells to miR-34 induction, primary screen, imaging, A549 dox-inducible miR-34, nuclei and caspase counts (AID 1347080;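 active means compounds whose cell count with miR-34 switched on is under 0.7 times the count with it off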); conditions: A549 miR-34 inducible, Hoechst nuclei count, 48 h
[25] = survival rescue of mitochondrial mutant cells in low glucose, primary screen, MELAS cybrids, Rieske KO mouse fibroblasts, CellTiter-Glo (AID 1508586;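 active means mean z-score across replicates of 1.96 or higher in either the MELAS or the Rieske mutant cell line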;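 further: z relative to plate mean and SD of compound and empty wells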)
[26] = target: NAD(+) hydrolase SARM1 (Homo sapiens) (UniProt Q6SZW1); assay: SARM1 TIR NADase inhibitors, cell lysate, NAD-Glo luminescence (AID 1508614;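 active means compound whose remaining NAD level is above about 45 nM, limit read from the data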); conditions: SAM-TIR HEK293T lysate NADase, at 1 µM, stronger effect = higher value
NAD(+) hydrolase SARM1 (Homo sapiens), sequence (Q6SZW1 whole entry, looked up, the tested form may be a part): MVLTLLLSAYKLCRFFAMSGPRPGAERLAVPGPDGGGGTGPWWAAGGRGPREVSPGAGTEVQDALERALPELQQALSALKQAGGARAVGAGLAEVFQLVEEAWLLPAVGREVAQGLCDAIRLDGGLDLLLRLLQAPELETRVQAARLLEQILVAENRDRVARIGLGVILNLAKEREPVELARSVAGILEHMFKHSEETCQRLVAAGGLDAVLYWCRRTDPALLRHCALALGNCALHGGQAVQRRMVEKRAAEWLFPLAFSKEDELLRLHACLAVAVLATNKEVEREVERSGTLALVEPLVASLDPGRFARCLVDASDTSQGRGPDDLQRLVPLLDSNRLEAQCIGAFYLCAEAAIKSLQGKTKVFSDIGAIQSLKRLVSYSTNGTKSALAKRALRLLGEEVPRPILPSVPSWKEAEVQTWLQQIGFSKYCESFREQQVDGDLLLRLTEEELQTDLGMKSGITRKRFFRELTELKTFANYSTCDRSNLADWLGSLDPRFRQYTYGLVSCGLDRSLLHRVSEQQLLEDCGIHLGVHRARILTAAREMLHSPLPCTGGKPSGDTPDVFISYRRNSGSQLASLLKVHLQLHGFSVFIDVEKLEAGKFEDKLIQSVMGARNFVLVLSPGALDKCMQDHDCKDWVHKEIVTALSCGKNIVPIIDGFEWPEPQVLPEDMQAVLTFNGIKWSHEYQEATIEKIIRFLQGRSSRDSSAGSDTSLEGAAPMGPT

[27] = target: Mitogen-activated protein kinase 7 (Homo sapiens) (UniProt Q13164); assay: ERK5 transactivation activators in reporter cells, primary screen, cell-based, HTS (AID 1508626;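 active means luciferase signal above three times the same-plate solvent-only control wells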;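 further: luciferase driven by Gal4-ERK5 fusion binding five Gal4 sites before minimal TATA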); conditions: HeLa Gal4-ERK5 transactivation, 18 h, at 5 µM, stronger effect = higher value
Mitogen-activated protein kinase 7 (Homo sapiens), sequence (Q13164 whole entry, looked up, the tested form may be a part): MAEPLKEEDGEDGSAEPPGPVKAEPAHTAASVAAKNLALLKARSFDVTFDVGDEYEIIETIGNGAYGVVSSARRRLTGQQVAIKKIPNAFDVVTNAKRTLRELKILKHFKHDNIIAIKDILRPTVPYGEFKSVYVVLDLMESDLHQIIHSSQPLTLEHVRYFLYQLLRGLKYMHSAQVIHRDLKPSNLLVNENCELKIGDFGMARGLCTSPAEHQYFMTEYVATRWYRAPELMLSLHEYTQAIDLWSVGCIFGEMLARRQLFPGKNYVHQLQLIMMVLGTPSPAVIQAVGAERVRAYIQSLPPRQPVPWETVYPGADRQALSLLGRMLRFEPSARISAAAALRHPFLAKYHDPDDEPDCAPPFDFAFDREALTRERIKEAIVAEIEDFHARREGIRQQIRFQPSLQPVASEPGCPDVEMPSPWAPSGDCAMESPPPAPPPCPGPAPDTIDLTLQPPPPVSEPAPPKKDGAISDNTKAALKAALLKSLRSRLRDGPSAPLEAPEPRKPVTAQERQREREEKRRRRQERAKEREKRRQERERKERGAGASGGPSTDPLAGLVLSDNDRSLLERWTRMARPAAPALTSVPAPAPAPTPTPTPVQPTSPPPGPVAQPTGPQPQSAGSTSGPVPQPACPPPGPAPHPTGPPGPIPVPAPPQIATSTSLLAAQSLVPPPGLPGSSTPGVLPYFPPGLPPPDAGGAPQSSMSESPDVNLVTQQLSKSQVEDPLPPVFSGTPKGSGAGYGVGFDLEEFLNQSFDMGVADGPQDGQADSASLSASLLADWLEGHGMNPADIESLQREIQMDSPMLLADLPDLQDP

[28] = viability rescue of complex I mutant cybrids, primary screen, cell-based, galactose medium, ATP luminescence (AID 1645843;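 active means z-score of at least 1.8 in each of two replicates, scored against plate mean and spread of sample wells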;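 further: positive z means more ATP and so rescue of galactose-driven cybrid death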); conditions: complex I mutant cybrid cells, 72 h, stronger effect = higher value
[29] = test system: F380Y; assay: modulators of BK channel variants, profiling panel, selectivity assay, cell-based, U2OS BacMam, thallium flux, beta subunits (AID 1259406;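 active means thallium flux through the channel raised or lowered by more than 3 SD from vehicle-only wells, actives on both sides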;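 further: initial slope of Thallos dye fluorescence rise after thallium is added; log ratio against the mean of 0.3% DMSO vehicle wells on the same plate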); conditions: at 30 µM
[30] = test system: F380Y/beta1; assay: as above; conditions: at 30 µM
[31] = test system: F380Y/beta2Delta; assay: as above; conditions: at 30 µM
[32] = test system: F380Y/beta4; assay: as above; conditions: at 30 µM
[33] = target: Calcium-activated potassium channel subunit alpha-1 (Homo sapiens) + Leucine-rich repeat-containing protein 26 (Homo sapiens) (UniProt Q12791+Q2I0M4); assay: as above; conditions: F380Y/Slo1WT/gamma1, at 30 µM
Calcium-activated potassium channel subunit alpha-1 (Homo sapiens) + Leucine-rich repeat-containing protein 26 (Homo sapiens), sequence (Q2I0M4 whole entry, looked up, one chain of several): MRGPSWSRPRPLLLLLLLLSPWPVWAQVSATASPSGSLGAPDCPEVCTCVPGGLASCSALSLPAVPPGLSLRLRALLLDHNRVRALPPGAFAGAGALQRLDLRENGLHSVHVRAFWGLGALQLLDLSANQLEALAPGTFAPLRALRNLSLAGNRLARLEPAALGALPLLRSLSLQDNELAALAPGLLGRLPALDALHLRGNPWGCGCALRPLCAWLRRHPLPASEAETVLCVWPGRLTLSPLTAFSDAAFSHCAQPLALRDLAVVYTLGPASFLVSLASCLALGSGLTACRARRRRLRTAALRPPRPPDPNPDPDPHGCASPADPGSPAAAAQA

[34] = test system: R275C; assay: as above; conditions: at 30 µM
[35] = test system: R275C/beta1; assay: as above; conditions: at 30 µM
[36] = test system: R275C/beta2Delta; assay: as above; conditions: at 30 µM
[37] = test system: R275C/beta4; assay: as above; conditions: at 30 µM
[38] = test system: R275C/Slo1WT/beta2; assay: as above; conditions: at 30 µM
[39] = polyglutamine-triggered caspase-3 activation inhibitors, cell-based (AID 1583); conditions: polyglutamine-induced caspase-3 activation, cell assay; stronger effect = higher value;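 tested at 10 µM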
[40] = suppressors of polyQ aggregation in yeast, 75Q-TubU reporter (AID 1593); conditions: Yeast 75Q polyglutamine aggregation reporter
[41] = rescue of polyQ-huntingtin neuronal dysfunction in worms, whole organism, C. elegans mechanosensory neurons, N-terminal huntingtin (AID 1599); conditions: touch response, stronger effect = higher value
[42] = inhibitors of mitochondrial cytochrome c release, biochemical, purified mitochondria (AID 1603); conditions: stronger effect = lower value;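 further: mouse liver mitochondria challenged with calcium chloride; signal normalized to the plate average as 100%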
[43] = inhibitors of polyQ protein aggregation (AID 1604); conditions: polyglutamine-induced protein aggregation inhibition assay; stronger effect = higher value; tested at 2.5 µM
[44] = protection against mutant huntingtin cytotoxicity, PC12 cells, LDH release (AID 1610); conditions: PC12 mutant huntingtin toxicity, final LDH at 4 uM, stronger effect = lower value
[45] = enhancers of glutamate uptake in motor neurons, MN-1 cell line (AID 1612); conditions: MN-1 motor neuron cells, stronger effect = higher value;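 further: tested at 1 µM final; 0% = mean of DMSO vehicle wells on each plate; positive means more glutamate uptake than control and negative means less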
[46] = reducers of polyQ inclusions in PC12 cells, cell-based, NGF-treated PC12, GFPQ80 (AID 1614); conditions: PC12 NGF-treated GFP-polyQ80 inclusion reduction;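 further: lower means fewer inclusions and 0 means no inclusions at all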
[47] = suppressors of polyglutamine aggregation in yeast, 75Q-TubH (AID 1616); conditions: S. cerevisiae 75Q-TubH polyglutamine aggregation suppression; stronger effect = higher value
[48] = circadian clock period modulators, cell-based, LOPAC library, luminescence reporter (AID 2774); conditions: circadian reporter cells, at 7 µM, actives lie on both sides;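 further: values are relative to mean of DMSO wells on each plate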
[49] = test system: Hepatitis C virus NS3 helicase; assay: HCV NS3 helicase inhibitors, primary screen, biochemical, fluorescence polarization, LOPAC1280 library (AID 687035; in the data active means inhibition above about 37%); conditions: Purified HCV NS3 helicase, Cy5-dT15 ssDNA binding fluorescence polarization; stronger effect = higher value; concentration not given here
[50] = Cy5 fluorescence quenching or enhancement artefacts, artefact control for HCV NS3 helicase inhibitor project, biochemical, LOPAC1280 (AID 687037); conditions: Cy5-DNA-NS3h complex fluorescence interference counterscreen
[51] = test system: Neuropilin-2 / VEGF-C interaction (human); assay: inhibitors of NRP2–VEGF-C binding, biochemical, microplate binding format, z-score (AID 743281); conditions: microplate NRP2/VEGF-C binding assay; stronger effect = lower value
[52] = modulation of C. elegans fzo-1 (AID 1259413);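 further: fzo-1 mutant C. elegans worms in liquid wells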; conditions: C. elegans fzo-1 modulator screen, mean read-out; stronger effect = higher value
[53] = differential killing of epithelial or mesenchymal cells, primary screen, imaging, PC-3E GFP, TEM4-18 mCherry, co-culture (AID 1345086;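 active means compounds killing one labelled cell type while sparing the other, by normalised counts and ratio limits, not self-fluorescent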;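 further: cells exposed to compound for 72 h before imaging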;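 on red/green cell ratio (normalised): normalised mesenchymal count divided by normalised epithelial count so high means epithelial killing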); conditions: imaging cell counts, at 1 µM
[54] = growth inhibition of DIPG glioma cells, dose response, cell-based, SU-DIPG-XIII, MIPE5.0, CellTiter-Glo, qHTS (AID 1347064; cut-off not given, nearly all actives have AC50 up to about 23 µM); conditions: SU-DIPG-XIII viability, CellTiter-Glo ATP luminescence
[55] = viability loss in pontine glioma line – cell-based, SU-DIPG-XXV, MIPE5.0, CellTiter-Glo, qHTS, dose response (AID 1347065; cut-off not given, nearly all actives have AC50 up to about 26 µM;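 further: cells exposed to compound for 48 hours before ATP readout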); conditions: CellTiter-Glo ATP luminescence
[56] = phospholipid biosynthesis inhibitors in animal cells, primary screen, cell-based, LOPAC library, screen 4 (AID 1347384); conditions: phospholipid biosynthesis inhibition screen, at 10 µM
[57] = MELAS cybrid survival, CellTiter-Glo 48 h, stronger effect = higher value
[58] = Rieske KO mouse fibroblast survival, CellTiter-Glo 72 h

C#C[C@]1(O)CC[C@H]2[C@@H]3CCC4=CC(=O)CC[C@@H]4[C@H]3CC[C@@]21CC
1.39 and 1.03 and 0.879: fold change ([24]; measured here: relative caspase fold change +Dox/-Dox)
-0.1%: nuclear beta-catenin stimulation ([8]; stimulation, at 2 µM)
8700 and 5730 and 8530: cell count ([24]; measured here: total cells with miR-34 induction, stronger effect = lower value)
inactive: fluorescence slope change [1] -2.5% | survival [2] 3.67 | parasite load remaining [3] 51.8% and 75.6% and 14.7% | fluorescence ratio [4] 1.02 | inhibition [5] -3.56% | inhibition [6] -0.1% | fluorescence ratio [7] 0.96 | nuclear beta-catenin stimulation ([8]; at 10 µM) 2.2% | insulin secretion stimulation [9] -1.1% | viability decrease [10] -54.4% | tube area decrease [11] 0.1% | GLP1 secretion stimulation [12] 4.1% | inhibition of viability [13] -5.1% | viability decrease (inhibition) [14] 4.3% | viability decrease (inhibition) [15] -24.6% | inhibition [16] -0.702% | outcome [17] | outcome [18] | outcome [19] | outcome [20] | outcome [21] | outcome [22] | outcome [23] | fold change ([24]; stronger effect = lower value, cell number ratio, induced over uninduced) 0.855 and 0.976 and 0.873 | z-score [25, 57] 1.16 and 0.00976 | remaining NAD [26] 10 nM | luciferase signal [27] 44 AU | z-score [28] 0.335 | log fold change Tl+ flux [29] 0.0315 | log fold change Tl+ flux [31] 0.00649 | log fold change Tl+ flux [32] -0.00261 | log fold change Tl+ flux [33] 0.0485 | log fold change Tl+ flux [34] -0.0255 | log fold change Tl+ flux [35] 0.00999 | log fold change Tl+ flux [36] -0.0278 | log fold change Tl+ flux [37] -0.0556 | log fold change Tl+ flux [38] -0.0344
93.6% and 73.1% and 73.5%: viability [3]
1.41 and 0.657: z-score [25, 58]
active: log fold change Tl+ flux [30] 0.149
10200 and 5870 and 9770: cell count ([24]; measured here: total cells without miR-34 induction)

O=C(c1ccccc1)c1ccc2n1CCC2C(=O)O (stereo unspecified)
1.24: normalised cell number ([53]; measured here: mesenchymal TEM4-18 mCherry cell survival)
active: AC50 [18] 8.33 µM
-0.239 and 0.894 and -0.237: z-score [25, 58]
1.22: score [40]
60.8%: inhibition of aggregation [43]
0.828: normalised LDH release [44]
-0.5%: nuclear beta-catenin stimulation ([8]; stimulation, at 2 µM)
14.7%: glutamate uptake change [45]
1.05%: inhibition [39]
2: inclusion score [46]
inactive: period change [48] -0.025 h | survival [2] 2.17 | inhibition [49] -3% | fluorescence ratio (interference) [50] 1 | fluorescence ratio [4] 1.01 | inhibition [5] -2.77% | inhibition [6] -7.8% | fluorescence ratio [7] 0.99 | z-score [51] -0.0903 | nuclear beta-catenin stimulation ([8]; at 10 µM) -0.4% | insulin secretion stimulation [9] 0.8% | viability decrease [10] 3.4% | tube area decrease [11] 15.4% | GLP1 secretion stimulation [12] -3.6% | inhibition of viability [13] -1.1% | viability decrease (inhibition) [14] 1.1% | viability decrease (inhibition) [15] 11.4% | inhibition [16] 6.58% | mean signal [52] 231 | red/green cell ratio (normalised) ([53]; actives lie on both sides, counts scaled to control wells, 1 = unselective) 1.03 | outcome [17] | outcome [19] | outcome [20] | outcome [54] | outcome [55] | outcome [21] | outcome [22] | outcome [23] | outcome [56] | z-score [25, 57] 0.234 and -0.244 and -0.284 | remaining NAD [26] 10 nM | luciferase signal [27] 36 AU | z-score [28] 0.335 and 1.09 and 0.445
-3.9: rescue above control [41]
1.2: aggregation suppression score [47] | normalised cell number ([53]; measured here: epithelial PC-3E GFP cell survival)
1.43: cytochrome c release ratio [42]
